# The list is not random: actives were taken first. Their share in the collection is about 4.1%.
# beta cell repl: induces beta-cell replication in MIN6 cells. 330,000 tested, 0.29% active. proliferation, % at 10 µM. MIN6 cells proliferation, ATPlite luminescence, 48 h; cells starved in 0.2% serum; 100% = growth in 10% serum;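 active = compounds whose signal lies at least 3.5 SD above the mean of all wells on their plate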
# FAS-TE inh: FAS thioesterase (human) inhibition. inhibition, % at 15 µM. P49327. 360,000 tested, 0.67% active. AID 602261. recombinant FAS-TE, OMFH fluorogenic substrate, fluorescence endpoint;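 active = compounds whose normalised, plate-corrected inhibition of enzyme fluorescence in the single-dose primary screen is 50% or more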
# p-CIP stab down: p/CIP protein destabilization; Q05BA5; F442A p/CIP-EGFP cells, EGFP fluorescence, 16 h; decrease of EGFP signal, % at 10 µM; 290,000 tested, 0.01% active; AID 1984;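 active = EGFP signal decrease of at least 30% at 10 µM or well 3 SD below plate mean, unless failing retest; inactive = the rest, including hits failing retest or dose response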
# GRIN3A LBD mod: NR3A (human) ligand-binding domain modulation | NR3A LBD differential scanning fluorimetry, Tm shift; 0% = protein alone, 100% = glycine-bound protein | Tm shift relative to glycine control, % at 25 µM | 340,000 tested, 2.5% active | AID 1259313;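 active = melting temperature shift of at least 10% of the positive control shift, at one fixed dose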
# MPTP inh: inhibitors of mitochondrial permeability transition pore; 360,000 tested, 1.4% active; AID 602449; inhibition, % at 10 µM; isolated mouse mitochondria, Ca2+ swelling absorbance, 30 min;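 active = inhibition of 50% or more, scaled per plate between neutral and stimulator controls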
# FAS-TE conf: FAS thioesterase (human) inhibition, confirmation | recombinant FAS-TE, OMFH fluorogenic substrate, fluorescence | 2,300 tested, 45% active | inhibition, % at 15 µM | shares compounds with FAS-TE inh;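 active = compounds inhibiting the enzyme by at least 50% at 15 µM in any one of the replicates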
# Hits are given with their value; i = inactive; nt = no result given.
SMILES,beta cell repl,FAS-TE inh,p-CIP stab down,GRIN3A LBD mod,MPTP inh,FAS-TE conf
O=C(c1cccc(Cl)c1)C1CCCN(S(=O)(=O)c2ccccc2)C1 (stereo not given),i,i,i,i,i,nt
COc1ccc(-c2cc(-c3ccc(O)cc3)nc(N)c2C#N)cc1,i,57,i,i,i,i
COc1ccc(CN(CCC(c2ccccc2)c2ccc(OC(C)C)cc2)C(=O)CCl)cc1OC (stereo not given),i,52,i,i,i,i
COc1cccc(-c2sc3ccccc3c2-c2ccc(OCCN(C)C)cc2)c1,i,i,nt,i,i,nt
CCN(CC)c1ccc(/C=N/NC(=O)c2c[nH]c3ccccc23)cc1,i,i,i,i,i,nt
CC(C)n1cnc2cc(NCc3ccccn3)ccc21,i,i,i,i,i,nt
Cc1c(Cl)cccc1N=C1SCCN1C(=O)CN1C(=O)NC2(CCCC2)C1=O,i,i,nt,i,i,nt
Cc1ccc(O)c(-c2cc(C(=O)NCc3ccncc3)[nH]n2)c1,i,i,i,i,i,nt
Cc1cn(C2OC(COC(=O)c3ccccc3)C(OC(=O)c3ccccc3)C2OC(=O)c2ccccc2)c(=O)[nH]c1=O (stereo not given),i,87,i,i,i,i
COc1ccc(NC(=S)NC(C)Cc2cccs2)cc1 (stereo not given),i,i,i,i,i,nt
CCOC(=O)N1CCc2cc(OC)c(OC)c3c2c1cc1cc(OC)c(OC)cc13,nt,i,nt,i,i,nt
COc1ccc(C(=O)N/N=C/c2ccc(OC(=O)c3ccccc3)cc2)cc1,i,i,i,i,i,nt
CCCCNC(=S)Nc1cc([N+](=O)[O-])ccc1C,i,51,i,i,i,37
C[C@@]12C(=O)Nc3ccccc3C(=O)N1[C@H]1c3cc(Br)ccc3OC[C@@H]1[C@@H]2c1ccccc1,i,92,nt,i,i,47
Cc1ccc(S(=O)(=O)c2nnn3c2nc(N2CCN(c4ccccn4)CC2)c2ccccc23)cc1C,i,53,i,i,i,i
CCc1ccc([C@H]2[C@@H]3C(=O)C[C@@H]4C(=O)N(C5CCCCC5)C(=O)[C@@H]4[C@@H]3CN2S(=O)(=O)c2ccc(C)cc2)cc1,nt,72,nt,nt,i,i
CN(C)S(=O)(=O)c1ccc2c(c1)C(=O)c1cc(S(=O)(=O)N(C)C)ccc1CC2,i,79,nt,i,i,94
CC(C)(O)CC[C@@H](O)[C@](C)(O)[C@H]1CC[C@@]2(O)C3=CC(=O)[C@@H]4C[C@@H](O)[C@@H](O)C[C@]4(C)[C@H]3CC[C@]12C,i,i,i,i,i,nt
O=C(Cn1[nH]c(=O)c2ccccc2c1=O)N1CCN(S(=O)(=O)c2ccc(Cl)cc2)CC1,i,i,nt,i,i,nt
COc1ccc(-c2cc(C(=O)Nc3nc4ccccc4s3)c3ccccc3n2)cc1OC,i,82.2,i,i,i,i
COc1cccc(C(O)c2nc(-c3ccc(OC)nc3)cs2)c1 (stereo not given),nt,i,nt,nt,i,nt
COc1ccccc1N(C(=O)c1cncc(Br)c1)c1nc(-c2ccc(C)cc2)cs1,i,55.8,i,i,i,i
C[C@H](NC(=O)OC(C)(C)C)c1nnc(SCC(=O)Nc2cccc(Cl)c2)o1,i,i,i,i,i,nt
Nc1cnn(C2CCCO2)c(=O)n1 (stereo not given),i,i,i,i,i,nt
COc1ccc2ccccc2c1/C=N/NC(=S)Nc1cc(S(=O)(=O)N2CCOCC2)ccc1N1CCOCC1,i,92,i,i,i,i
SMILES,beta cell repl,FAS-TE inh,p-CIP stab down,GRIN3A LBD mod,MPTP inh,FAS-TE conf
O=C(CN1CCN(c2ccccc2)CC1)Nc1cccc([N+](=O)[O-])c1,i,51,i,i,i,50
C[C@@]12C(=O)Nc3ccc(Br)cc3C(=O)N1[C@H]1c3cc(Br)ccc3OC[C@@H]1[C@@H]2c1ccccc1,i,64,nt,i,i,i
N#Cc1cccc(-n2c(-c3ccccc3)nnc2-c2ccccc2)c1C#N,i,58,i,i,i,i
COc1cc(/C=N/Nc2nc(Nc3ccccc3)nc(N3CCOCC3)n2)ccc1OC(=O)c1ccco1,i,67,i,i,i,i
Cc1c(Cl)cccc1N1C(=O)C(N2C(=O)c3cccc([N+](=O)[O-])c3C2=O)C1c1cccs1 (stereo not given),i,63,i,i,i,i
CCOC(=O)[C@H]1[C@H]2COc3ccc(C)cc3[C@@H]2N2C(=O)c3cc(Br)ccc3NC(=O)[C@@]12C,i,57,nt,i,i,i
Cc1nc(N2CCN(S(=O)(=O)c3cccc4nonc34)CC2)c2c3c(sc2n1)CCCC3,i,54,i,i,i,i
CC(C)c1ccc(N(CC(=O)NN=C2CCN(C)CC2)S(=O)(=O)c2ccccc2)cc1,i,i,i,i,i,nt
Cn1c(/C=C/N(Cc2ccccc2)c2ccccc2)c([N+](=O)[O-])c(=O)n(C)c1=O,i,56.7,i,i,i,46.9
O=C(CCc1nc2ccccc2c(=O)[nH]1)Nc1ccc(F)c([N+](=O)[O-])c1,i,i,i,i,i,nt
CS(=O)(=O)c1cc([N+](=O)[O-])c(Sc2nc3ccccc3[nH]2)c([N+](=O)[O-])c1,i,51,i,i,i,i
CC(=O)Nc1ccc2oc(-c3ccccc3)nc2c1,i,i,i,i,i,nt
Oc1ccc(-c2[nH]ncc2-c2cnn(-c3ccccc3)c2)c(O)c1,i,i,i,i,i,nt
O=C1C2C3C=CC(C3)C2C(=O)N1c1ccc(Cc2ccncc2)cc1 (stereo not given),i,i,i,i,i,nt
CC(C)c1ccc2[nH]c(O)c(N=NC(=O)c3cccc(S(=O)(=O)N4CCCCC4)c3)c2c1,i,58,i,i,i,i
CCCNC(=O)C[C@H]1C[C@H]2c3cc(NC(=O)Nc4ccc(F)cc4)ccc3O[C@H]2[C@@H](CO)O1,nt,i,nt,nt,i,nt
CCOc1ccc(C(=O)OCCN(CC)CC)cc1,i,i,i,i,i,nt
O=C(CSc1nc2ccccc2c(=O)n1-c1ccc(F)c(Cl)c1)Nc1ccc2c(c1)CCC2,nt,61,nt,nt,i,i
